The panel holds about 83,000 compounds, 20% with a hit somewhere; the sample as a whole holds those more often.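 Testing used 96-well plates and a 48-hour single-concentration exposure. Example: -40 means 40% of the starting cells died.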 Unmarked numbers belong to inactive results. Activity calls are given as the source filed them. Rule for the calls: active = growth percent below 10; inactive = the rest.

Common to all, as to assay: NCI-60 one-dose screen, 48 h (100 = growth as untreated, 0 = no growth, -100 = all killed)
What all share (conditions): 10 µM unless noted

For assay [1], the system named is SK-MEL-2 melanoma.
The subject of assay [2] is SN12C renal.
For assay [3], the system named is TK-10 renal.
In assay [4] the test system is ACHN renal.
Assay [5] relates to CAKI-1 renal.
Assay [6] relates to A498 renal.
In assay [7] the test system is CCRF-CEM leukemia.
In assay [8] the test system is MOLT-4 leukemia.
Assay [9] has as its system RPMI-8226 leukemia.
In assay [10] the test system is OVCAR-8 ovarian.
Assay [11] deals with OVCAR-5 ovarian.
The subject of assay [12] is OVCAR-4 ovarian.
The subject of assay [13] is SK-OV-3 ovarian.
Assay [14] has as its system OVCAR-3 ovarian.
For assay [15], the system named is HS 578T breast.
Assay [16] concerns NCI/ADR-RES ovarian.
Assay [17] concerns SR leukemia.
Assay [18] relates to IGROV1 ovarian.
The test system of assay [19] is UO-31 renal.
The subject of assay [20] is EKVX NSCLC.

For `COc1cc(/C=C/C(=O)CC(=O)/C=C/c2ccc(OC(=O)C3C4CC5CC(C4)CC3C5)c(OC)c2)ccc1OC(=O)C1C2CC3CC(C2)CC1C3` (stereo not given), the growth was 93.1% in assay [1]; 108% in assay [2]; 96.9% in assay [3]; 144% in [4]; 99.6% in assay [5]; 109% in assay [6]. Further, the growth in assay [7] is 89.8%; in assay [8] it was 103%; in assay [9], 112%; in assay [10], 97.2%; in [11], 87.2%; in assay [12], 105%. For the same compound, the growth is 110% in [13], 118% in assay [14], 129% in assay [15] and 107% in assay [16].

For the compound `COc1ccc(-c2c3c(N)nc(-c4ccncc4)nc3nc3c2c(C)nn3-c2ccccc2)cc1`, the growth is 48.1% in [1]; 83.7% in [2]; 47% in assay [3]; 3.79% (active) in [4]; 36% in [5]; 73.2% in [6]. In addition, the growth in [8] is 51.2%; in assay [17], 17.1%; in assay [9], 84.3%; in assay [10], 63.2%; in assay [11] it was 64.7%; in assay [12], 11.4%. The growth in assay [13] is 53.4%; in [18], 77%; in assay [14] it was 22.4%; in [15], 71.2%.

In the case of `CN1CCN(c2nc3scc(-c4ccccc4)c3c(=O)[nH]2)CC1`, the growth was 104% in assay [1]; 100% in assay [2]; 107% in [4]; 91% in assay [6]; 103% in [7]; 95.5% in assay [8]. Further, the growth in assay [17] was 94.1%; in assay [9], 97.4%; in assay [10], 106%; in assay [11] it was 93%; in [12] it was 97.4%; in assay [13], 103%. In addition, the values for the growth in assay [18], in [15] and in [16] were 97.6%, 100% and 99.2%, respectively.

`COc1ccc(C2=NN(C(C)=O)C(c3c(C)nn(-c4ccccc4)c3N3CCOCC3)C2)cc1` (stereo not given): the growth in [1] is 106%; in assay [2] it was 91.9%; in [19] it was 77.2%; in assay [4], 95%; in assay [6] it was 91.3%; in assay [7], 95.4%. Moreover, the growth is 88% in assay [8]; 90.5% in assay [17]; 97.9% in [9]; 94.4% in [10]; 97.6% in assay [11]; 89.5% in assay [12]. The growth in [13] was 80.4%; in [18] it was 103%; in assay [14], 104%; in assay [15] it was 96.7%; in assay [16], 94.7%.

For the compound `CCOC(=O)c1sc(NC(=O)COc2cccc(/C=C3\Cc4ccc(Cl)cc4C3=O)c2)nc1C`, the growth in assay [20] was 107%; in assay [2], 105%; in assay [19], -17.4% (active); in [3], 145%; in assay [4], 110%; in assay [5], 84.6%. The growth in [6] is 133%; in assay [7] it was 114%; in assay [8] it was 105%; in [17] it was 114%; in [9] it was 57.5%; in assay [11], 101%. The growth in assay [12] is 118%; in [13], 114%; in assay [14], 120%; in [15] it was 110%; in assay [16], 97%.

Consider `COc1ccc(N2CCN(CC(=O)N3CCN(c4nnc(-c5ccc(Cl)cc5)c(-c5ccc(Cl)cc5)n4)CC3)CC2)cc1`, for which the growth was 53.4% in assay [20]; 67.7% in assay [2]; 21.2% in [19]; 84.2% in [3]; 52.3% in assay [4]; 147% in assay [5]. For the same compound, the growth in [6] was 38.1%; in [7] it was 20.6%; in assay [8] it was -21.2% (active); in [9] it was -14.8% (active); in assay [11], 91.6%; in [12], 55.5%. Further, the growth in assay [13] was 99.5%; in assay [14], 52%; in assay [15], 52.9%; in [16], 61.7%.

For `COc1ccc(N2CCN(CC(=O)N3CCN(c4nnc(-c5ccccc5)c(-c5ccccc5)n4)CC3)CC2)cc1`, the growth in [20] was 35.3%; in assay [2], 46.8%; in assay [19], 24.9%; in [3] it was 64.7%; in assay [4] it was 40.5%; in assay [5], 76.5%. Also, the growth in assay [6] is 44.1%; in [7], 32.4%; in assay [8], 1.56% (active); in assay [9], 1.97% (active); in assay [11] it was 90.3%; in assay [13], 80.7%. The growth is 49.5% in assay [14], 54.7% in [15] and 49.9% in assay [16].

On to `CC(C)=CCNc1ncnc2c1ncn2C1OC(COP(=O)(O)O)C(O)C1O` (stereo not given), for which the growth in [1] was 69.4%; in assay [2] it was 32.4%; in [19] it was 39.6%; in assay [4], 28.2%; in assay [5], 16.3%; in [6], -7.75% (active). The growth in assay [7] is 11.4%; in assay [8], 6.19% (active); in assay [17], -15.2% (active); in assay [9] it was 109%; in assay [11], 74.5%; in assay [12], 85.4%. For the same compound, the growth in [13] is 12.9%; in assay [18], 54.6%; in assay [15] it was 63.8%; in assay [16] it was 39.1%.

Regarding `CCOc1cc(/C=C/C(=O)C(C(=O)/C=C/c2ccc(OC(=O)CNc3nc4ccccc4[nH]3)c(OCC)c2)C(=O)CNc2nc3ccccc3[nH]2)ccc1OC(=O)CNc1nc2ccccc2[nH]1`, the growth is 13.2% in assay [1]; -22.9% (active) in [2]; 31.8% in assay [3]; -12.2% (active) in assay [5]; -9.48% (active) in assay [6]; -27.5% (active) in [8]. Further, the growth in assay [9] is -74.4% (active); in assay [10], 9.36% (active); in [12], 26.9%; in assay [13], 29.4%; in assay [18], -33.2% (active); in [14], -2.21% (active). Also, the growth in assay [15] is -4.12% (active); in assay [16], 24.3%.

Take `CN1C(=O)C(C2=NN(C=O)C(c3ccc(F)cc3)C2)C(=O)N(C)C1=O` (stereo not given): the growth in assay [20] was 101%; in assay [2] it was 97.3%; in assay [19], 96.6%; in [3], 99.1%; in [4], 107%; in [6], 96.7%. Also, the growth in [7] is 77.4%; in [8], 93.8%; in [17] it was 101%; in assay [9], 95.8%; in assay [10], 98.9%; in [11], 97.1%. Moreover, the growth is 102% in [12]; 94.6% in assay [13]; 104% in assay [18]; 99.9% in [14]; 99.2% in assay [16].

In the case of `Nc1nc2c(c(=O)[nH]1)C1(C(=O)Nc3ccccc31)c1c(nc(N)[nH]c1=O)N2`, the growth in [20] is 104%; in assay [2], 103%; in assay [19] it was 86.7%; in [4] it was 105%; in assay [5], 102%; in assay [6], 108%. Moreover, the growth in assay [7] is 105%; in [8], 90%; in assay [17], 111%; in assay [9] it was 96.2%; in [10], 114%; in assay [11] it was 112%. Also, the growth was 102% in assay [12]; 108% in assay [13]; 101% in assay [18]; 103% in [14]; 110% in [15]; 102% in assay [16].

On to `c1ccc2c(-c3nc4ccccc4[nH]3)cccc2c1`, for which the growth in assay [20] is 70%; in assay [2], 47.3%; in assay [19], 60.5%; in [4], 52.7%; in [5], 61.2%; in assay [6], 29.1%. For the same compound, the growth in assay [7] is 22.3%; in [8], 11.6%; in [17], 12.5%; in assay [9], 33.2%; in assay [10], 47.4%; in assay [11], 62.9%. Besides, the growth in assay [12] was 77.3%; in assay [13], 30.8%; in assay [18], 44.1%; in assay [14], 12.2%; in assay [15], 44.5%; in assay [16] it was -16.2% (active).

On to `CCCCc1n(Cc2ccc3ccccc3c2)cc[n+]1Cc1ccc2ccccc2c1`, for which the growth is 14.4% in [20]; -22.3% (active) in assay [2]; 18.9% in [19]; -10.4% (active) in [3]; 30% in assay [4]; 0.276% (active) in assay [6]. Also, the growth in assay [7] was 6.82% (active); in [8], -17.5% (active); in [17], -44.1% (active); in assay [9], -39.9% (active); in [10] it was -35.8% (active); in assay [11] it was 8.66% (active). Also, the growth in assay [12] was 9.46% (active); in [13], -3.39% (active); in assay [18], -57.9% (active); in [14] it was -80.1% (active); in assay [16], 87.9%.

As for `CC1(C)CC2(C)CC(=O)C1C(C(=O)O)C2C(=O)O` (stereo not given), the growth in assay [20] was 121%; in assay [2] it was 105%; in assay [19] it was 98%; in assay [4] it was 97.2%; in assay [5], 114%; in assay [6], 111%. In addition, the growth in [7] was 99.4%; in assay [8], 94.3%; in assay [17], 90%; in assay [9], 106%; in assay [10] it was 102%; in assay [11], 98.3%. Also, the figures for the growth in assay [13], in assay [18] and in assay [15] were 101%, 109% and 102%, respectively.

For `O=C1CNc2cc(Cl)ccc2N1`, the growth was 89.1% in assay [20]; 103% in [2]; 81.6% in assay [19]; 98.6% in assay [4]; 97.8% in [5]; 97.3% in assay [6]. Moreover, the growth is 93.3% in assay [7]; 87.4% in assay [8]; 94.7% in [17]; 103% in assay [9]; 99.7% in assay [10]; 102% in assay [11]. Moreover, the growth is 115% in assay [12]; 106% in assay [13]; 108% in assay [14]; 97.4% in assay [15]; 108% in [16].

As to `COc1ccc2c(=O)c(OC)c(-c3cc(OC)c(OC)c(OC)c3)oc2c1`, the growth in [20] was 109%; in assay [2], 77%; in assay [19], -82.5% (active); in [3] it was 124%; in [4], 92.2%; in assay [6], 96.1%. The growth was 93.4% in assay [7]; 99.6% in assay [8]; 92.6% in assay [9]; 101% in assay [11]; 96.6% in [12]; 114% in assay [13]. The growth is 91.9% in assay [15] and 83.9% in assay [16].

As to `CC(=O)N1N=C(c2ccc(Cl)cc2)CC1c1c(C)nn(-c2ccccc2)c1N(C)Cc1ccccc1` (stereo not given), the growth in assay [20] was 76.4%; in assay [2] it was 63.2%; in assay [19], 50.2%; in assay [3], 88.5%; in assay [4], 90.9%; in [6] it was 71.6%. The growth is 73% in assay [7]; 44.4% in assay [8]; 72.4% in assay [17]; 46.8% in [9]; 80.9% in assay [10]; 97.9% in [11]. In addition, the growth is 80% in assay [12]; 70.6% in assay [13]; 63.7% in [18]; 81.9% in assay [14]; 64.1% in assay [16].
